“And” between values parts separate entries of the source, which are not always exact repeats. Identical values can stand only once. Results with a measured potency or affinity are listed apart.
Legend:
Klebsiella pneumoniae = conditions: Concentration 32 ug.mL-1, ASSAY_TEST Inhibition of Bacterial Growth, detection method Absorption (OD600), MEDIA CAMHB, plate type 384well, NBS, CORNING #3640, time 18 hr
Candida albicans = conditions: 32 ug/mL
Cryptococcus neoformans = conditions: Concentration 32 ug.mL-1, ASSAY_TEST Inhibition of Fungal Growth, detection method Resazurin, Absorption (OD600-OD570), plate type 384well, NBS, CORNING #3640

Row | SMILES | Inhibition (Klebsiella pneumoniae) [%] | Inhibition (Candida albicans) | Inhibition (Cryptococcus neoformans) [%] | Inhibition (Klebsiella pneumoniae; 32 ug/mL) | Inhibition (Cryptococcus neoformans; 32 ug/mL)
1 | Cl.ClCCN1CCCCC1 | 11.31 | 4.96% | -9.27 |  | 
2 | Cc1ccccc1C=C(C#N)C#N | -3.33 | -0.55% | -4.61 |  | 
3 | CN1CC=C(c2cccn2C)CC1 | 7.84 | 3.67% | -4.6 |  | 
4 | N#Cc1cc(C#N)c(N2C3CCC2CC3)nc1N | -5.68 | 3.02% | -1.32 |  | 
5 | C#CCN(C)Cc1cc2cc(OCCCC3CCN(Cc4ccc(OC(=O)N(C)C)c5ncccc45)CC3)ccc2n1C | 4.78 | 5.51% | -77.63 |  | 
6 | C#CCN1CCc2nc3ncccc3c(N)c2C1.Cl | 8.58 | 2.69% | -56.71 |  | 
7 | C#CCN1CCc2nc(N)c(C#N)c(-c3ccccc3)c2C1 |  | 1.84% and 1.59% |  | 13.26% and 8.28% | -44.69% and -39.47%
8 | C#CCN1CCc2nc3nc(Cl)c(C#N)cc3c(N)c2C1 | 7.38 | 0.36% | -89.58 |  | 
9 | Nc1c2c(nc3ccccc13)CCN(Cc1ccccc1)C2 | 4.75 | -0.35% | -78.39 |  | 
10 | N#CCC(=O)c1ccccc1 | 12.74 | 10.4% | -3.25 |  | 
11 | CCOC(=O)C1=C(C)NC(=O)CC1c1ccccc1 (configuration not stated) | 18.92 | 2.43% | -58.04 |  | 
12 | COc1ccc(C=C(C#N)C#N)cc1OC | 6.42 | 0.87% | -1.94 |  | 
13 | Cc1ccc(C=C(C#N)C#N)cc1 | 9.23 | 0.34% | -5.46 |  | 
14 | CCOc1nc2nc(C)c(C(=O)O)cc2c(-c2ccccc2)c1C#N | 7.3 | 1.34% | -54.07 |  | 
15 | CC1CC(=O)Nc2nc3c(c(N)c21)CCCC3 (configuration not stated) | 14.16 | 2.93% | -54.55 |  | 
16 | C#CCN(C)Cc1cc2cc(OCc3ccc(OC(=O)N(C)C)c4ncccc34)ccc2n1C | -0.57 | 1.92% | -64.25 |  | 
17 | NNC(=O)c1cccnc1 [NICOTINIC ACID HYDRAZIDE] | 3.91 | 1.56% | -4.91 |  | 
18 | O=C(N1[C@H]2CC[C@@H]1C(c1nnn[nH]1)C2)C(F)(F)F (some centres not stated) | 13.67 | 1.81% | -32.17 |  | 
19 | Cc1ccc(S(=O)(=O)N2[C@H]3CC[C@@H]2CC3)cc1 | 13.85 | 3.38% | -10.99 |  | 
20 | CCOC(=O)c1cn(Cc2ccccc2)c2ccccc12 | 3.42 | -1.33% | -2.24 |  | 

Row | SMILES | Inhibition (Klebsiella pneumoniae) [%] | Inhibition (Candida albicans) | Inhibition (Cryptococcus neoformans) [%] | Inhibition (Klebsiella pneumoniae; 32 ug/mL) | Inhibition (Cryptococcus neoformans; 32 ug/mL)
21 | CN1CC=C(c2cccn2C)CC1.Cl | 8.46 | 3.38% | -2.75 |  | 
22 | C#CCN1CCc2nc3nc(OC)c(C#N)cc3c(N)c2C1 | 9.96 | 0.5% | -73.36 |  | 
23 | NNC(=O)c1cn(Cc2ccccc2)c2ccccc12 | 10.74 | 0.77% | 3.84 |  | 
24 | O=C(CBr)NCc1ccccc1 | 15.98 | 10.2% | 6.35 |  | 
25 | CCOC(=O)c1cc2cc(OC(=O)NC3CCN(Cc4ccccc4)CC3)ccc2[nH]1 | 1.99 | 0.56% | -41.14 |  | 
26 | OCC(Cc1cnc[nH]1)NCc1ccccc1 (configuration not stated) | 4.01 | 0.31% | 1.68 |  | 
27 | Cl.ClCCN1CCCC1 | 3.45 | 5.34% | -1.83 |  | 
28 | COc1cc(C2C(C#N)=C(N)Oc3c2ccc2ccccc32)cc(OC)c1OC (configuration not stated) | 3.14 | -0.44% | -3.68 |  | 
29 | CN(C)C(=O)Oc1ccc(CCl)c2cccnc12 | 13.45 | 4.55% | -46.72 |  | 
30 | Cc1nc(N)c(C#N)cc1C(=O)O | -3.56 | 1.23% | -34.98 |  | 
31 | NNCCCc1c[nH]c2ccccc12.O=C(O)/C=C/C(=O)O | 10.99 | 1.63% | 4.26 |  | 
32 | [N-]=[N+]=NCC(=O)c1ccc(Br)cc1 | 7.99 | 3.1% | -9.49 |  | 
33 | CNCc1cn(C)c2ccc(OC)cc12.Cl | 11.42 | 1.37% | -1.31 |  | 
34 | CCOC(=O)C1=C(OC)OC(=O)CC1c1ccccc1 (configuration not stated) | 18.96 | 1.67% | -58.88 |  | 
35 | CCOC(=O)C1=C(C)OC(=O)CC1c1ccccc1 (configuration not stated) | 8.11 | 4.72% | -25.58 |  | 
36 | Nc1c2c(nc3c1C(c1ccccc1)CC(=O)N3)CCCC2 (configuration not stated) | 11.64 | 1% | -63.29 |  | 
37 | C#CCN(C)Cc1cc2cc(OC(=O)N(C)C)ccc2n1C | -2.9 | 3.66% | -26.57 |  | 
38 | COc1ccc2c(c1)cc(C[N+](C)(C)C)n2C.[I-] | 16.42 | 1% | -0.09 |  | 
39 | N#CC(C#N)=Cc1ccc(Cl)cc1 | 17.25 | 0.02% | -1.11 |  | 
